Source: PubChem BioAssay AID1159580 (chemical genetic matrix, 2015)
The whole screen tested about 5,500 compounds, of which about 2,000 (36%) were called active. About 18% were inconclusive and are not listed. No stated cut-off is given here; in the data, active means normalized growth mostly below about 0.91 (no sharp cut-off); inconclusive means no clear call, values can overlap the other calls; inactive means mostly above about 0.92. Some of the results follow.

Experiment: chemical genetic growth profiling, strain panel (AID 1159580);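 further: tested at 20 µM; growth read once vehicle control cultures reached saturation at 30 °C; 1 = growth at the plate median or of vehicle wells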
Details: S. cerevisiae deletion strains, growth OD
[1] = locus YHR030C, strain SLT2, stronger effect = lower value
[2] = locus YHR079C, strain IRE1, stronger effect = lower value
[3] = locus YJL095W, strain BCK1, stronger effect = lower value
[4] = locus YJL187C, strain SWE1, stronger effect = lower value
[5] = locus YJR066W, strain TOR1, stronger effect = lower value
[6] = locus YLR113W, strain HOG1, stronger effect = lower value
[7] = locus YNL183C, strain NPR1, stronger effect = lower value
[8] = locus YOR231W, strain MKK1, stronger effect = lower value
[9] = locus YPL256C, strain CLN2, stronger effect = lower value
[10] = locus YDL101C, strain DUN1, stronger effect = lower value

Measured: normalized growth

O=C(NC(=O)c1ccccc1Cl)Nc1ccc(OC(F)(F)F)cc1
inactive: locus YAL021C, strain ccr4, stronger effect = lower value 1.05 | locus YAL026C, strain drs2, stronger effect = lower value 1.02 | locus YAL030W, strain snc1, stronger effect = lower value 1.03 | locus YBL061C, strain skt5, stronger effect = lower value 1.02 | locus YBR009C, strain hhf1, stronger effect = lower value 0.999 | locus YBR023C, strain chs3, stronger effect = lower value 1.04 | locus YBR171W, strain sec66, stronger effect = lower value 1.05 | locus YBR231C, strain swc5, stronger effect = lower value 1.06 | locus YBR279W, strain paf1, stronger effect = lower value 1.01 | locus YCL011C, strain gbp2, stronger effect = lower value 1.04 | locus YCL016C, strain dcc1, stronger effect = lower value 1.04 | locus YCL061C, strain MRC1, stronger effect = lower value 1.04 | locus YCL069W, strain vba3, stronger effect = lower value 1.04 | locus YCR088W, strain abp1, stronger effect = lower value 1.03 | locus YDL005C, strain med2, stronger effect = lower value 1.05 | locus YDL040C, strain nat1, stronger effect = lower value 1.03 | locus YDR001C, strain nth1, stronger effect = lower value 1.02 | locus YDR069C, strain doa4, stronger effect = lower value 1.06 | locus YDR137W, strain rgp1, stronger effect = lower value 1.06 | locus YDR159W, strain sac3, stronger effect = lower value 1.04 | locus YDR195W, strain ref2 1.11 | locus YDR297W, strain sur2, stronger effect = lower value 1.03 | locus YDR334W, strain swr1, stronger effect = lower value 1.04 | locus YDR335W, strain msn5, stronger effect = lower value 1.04 | locus YDR392W, strain spt3, stronger effect = lower value 1.01 | locus YEL003W, strain gim4, stronger effect = lower value 1.03 | locus YEL037C, strain rad23, stronger effect = lower value 1.03 | locus YEL061C, strain CIN8 (second series), stronger effect = lower value 1.03 | locus YER015W, strain faa2, stronger effect = lower value 1.02 | locus YER016W, strain bim1, stronger effect = lower value 1.03 | locus YER111C, strain swi4, stronger effect = lower value 1.04 | locus YER155C, strain BEM2 (second series), stronger effect = lower value 1.07 | locus YFR010W, strain ubp6, stronger effect = lower value 1.03 | locus YGL167C, strain pmr1, stronger effect = lower value 1.03 | locus YGL173C, strain kem1, stronger effect = lower value 1.05 | locus YGL227W, strain vid30, stronger effect = lower value 1.03 | locus YGL240W, strain doc1, stronger effect = lower value 1.04 | locus YGL253W, strain hxk2, stronger effect = lower value 1.03 | locus YHR013C, strain ard1, stronger effect = lower value 1.09 | locus YHR027C, strain rpn1, stronger effect = lower value 1.04 | [1] 1.07 | [2] 1.07 | locus YHR142W, strain chs7, stronger effect = lower value 1.01 | locus YJL092W, strain hpr5, stronger effect = lower value 1.03 | locus YJL095W, strain BCK1 (second series), stronger effect = lower value 1.02 | [3] 1.06 | locus YJL115W, strain asf1, stronger effect = lower value 1.03 | locus YJL129C, strain trk1, stronger effect = lower value 1.08 | locus YJL154C, strain vps35, stronger effect = lower value 1.04 | locus YJL164C, strain tpk1, stronger effect = lower value 1.02 | locus YJL166W, strain qcr8, stronger effect = lower value 1.05 | [4] 1.03 | [5] 0.971 | locus YKL160W, strain elf1, stronger effect = lower value 1.05 | locus YKR026C, strain gcn3, stronger effect = lower value 1.04 | locus YKR091W, strain srl3, stronger effect = lower value 1.03 | locus YLL001W, strain dnm1, stronger effect = lower value 1.06 | locus YLL026W, stronger effect = lower value 1.02 | locus YLL041C, strain sdh2, stronger effect = lower value 1.03 | locus YLR027C, strain aat2, stronger effect = lower value 1.04 | [6] 1.07 | locus YLR221C, strain rsa3, stronger effect = lower value 1.05 | locus YLR258W, strain gsy2, stronger effect = lower value 1.02 | locus YLR262C, strain YPT6 (second series), stronger effect = lower value 1.06 | locus YLR320W, strain mms22, stronger effect = lower value 1.06 | locus YLR342W, strain FKS1, stronger effect = lower value 1.04 | locus YLR357W, strain rsc2, stronger effect = lower value 1.07 | locus YLR370C, strain arc18, stronger effect = lower value 1.04 | locus YLR384C, strain iki3, stronger effect = lower value 1.03 | locus YML120C, strain ndi1, stronger effect = lower value 1.03 | locus YMR058W, strain fet3, stronger effect = lower value 1.03 | locus YMR125W, strain sto1, stronger effect = lower value 1.06 | locus YMR129W, stronger effect = lower value 1.03 | locus YMR205C, strain PFK2, stronger effect = lower value 1.07 | locus YMR231W, strain pep5, stronger effect = lower value 1.03 | locus YNL071W, strain lat1, stronger effect = lower value 1.05 | [7] 0.985 | locus YNL209W, strain ssb2, stronger effect = lower value 1.03 | locus YNL248C, strain rpa49, stronger effect = lower value 1.07 | locus YNL322C, strain KRE1 (second series), stronger effect = lower value 1.05 | locus YNR049C, strain mso1, stronger effect = lower value 1.03 | locus YOR001W, strain rrp6, stronger effect = lower value 1.01 | locus YOR070C, strain gyp1, stronger effect = lower value 1.05 | locus YOR080W, strain dia2, stronger effect = lower value 1.05 | locus YOR083W, strain WHI5, stronger effect = lower value 1.05 | locus YOR106W, strain vam3, stronger effect = lower value 1.07 | [8] 1.07 | locus YOR265W, strain rbl2, stronger effect = lower value 1.03 | locus YOR270C, strain vph1, stronger effect = lower value 1.1 | locus YOR290C, strain snf2, stronger effect = lower value 1.07 | locus YPL051W, strain arl3, stronger effect = lower value 1.07 | locus YPL078C, strain atp4, stronger effect = lower value 1.06 | locus YPL106C, strain sse1, stronger effect = lower value 1.02 | locus YPL240C, strain hsp82, stronger effect = lower value 1.01 | [9] 1.11

CCOC(=O)CNc1ccc(F)cc1
inactive: locus YAL013W, strain DEP1, stronger effect = lower value 0.995 | locus YBR229C, strain ROT2, stronger effect = lower value 0.989 | [10] 1.02 | locus YDL134C, strain PPH21, stronger effect = lower value 0.977 | locus YDR150W, strain NUM1, stronger effect = lower value 1.02 | locus YEL061C, strain CIN8, stronger effect = lower value 1.01 | locus YGR078C, strain PAC10, stronger effect = lower value 0.991 | [1] 0.989 | locus YHR087W, strain rtc3, stronger effect = lower value 1.01 | [4] 1 | locus YJR043C, strain POL32, stronger effect = lower value 0.988 | locus YJR075W, strain HOC1, stronger effect = lower value 0.99 | locus YLR039C, strain RIC1, stronger effect = lower value 0.953 | locus YLR058C, strain SHM2 (second series), stronger effect = lower value 0.983 | locus YLR085C, strain ARP6, stronger effect = lower value 0.986 | locus YLR262C, strain YPT6, stronger effect = lower value 0.975 | locus YML094W, strain GIM5, stronger effect = lower value 1.04 | locus YMR219W, strain ESC1, stronger effect = lower value 0.997 | locus YMR263W, strain SAP30, stronger effect = lower value 0.983 | locus YNL128W, strain TEP1, stronger effect = lower value 0.98 | locus YNL153C, strain GIM3, stronger effect = lower value 1.01 | locus YNL298W, strain CLA4 (second series), stronger effect = lower value 0.974 | locus YNL322C, strain KRE1, stronger effect = lower value 0.999 | locus YNR030W, strain Alg12, stronger effect = lower value 1.03 | locus YPL055C, strain LGE1, stronger effect = lower value 1.02 | locus YPL241C, strain CIN2, stronger effect = lower value 0.977 | locus YPR135W, strain CTF4, stronger effect = lower value 0.965

CC(=O)/C(C#N)=N\Nc1ccc(F)cc1
inactive: locus YDR052C, strain DBF4, stronger effect = lower value 0.957 | locus YDR226W, strain ADK1, stronger effect = lower value 0.978
active: locus YAR019C, strain CDC15, stronger effect = lower value 0.429 | locus YBL105C, strain PKC1, stronger effect = lower value 0.519 | locus YBR135W, strain CKS1, stronger effect = lower value 0.782 | locus YBR136W, strain MEC1, stronger effect = lower value 0.583 | locus YBR160W, strain CDC28, stronger effect = lower value 0.723 | locus YDL017W, strain CDC7, stronger effect = lower value 0.584 | locus YDL028C, strain MPS1, stronger effect = lower value 0.728 | [10] 0.201 | locus YDL214C, strain PRR2, stronger effect = lower value 0.118 | locus YDR054C, strain cdc34, stronger effect = lower value 0.525 | locus YDR477W, strain SNF1, stronger effect = lower value 0.127 | locus YER123W, strain YCK3, stronger effect = lower value 0.115 | locus YER133W, strain GLC7, stronger effect = lower value 0.17 | locus YFL009W, strain cdc4, stronger effect = lower value 0.631 | locus YFL029C, strain CAK1, stronger effect = lower value 0.468 | locus YFR003C, strain YPI1, stronger effect = lower value 0.633 | locus YFR019W, strain FAB1, stronger effect = lower value 0.115 | locus YFR028C, strain CDC14, stronger effect = lower value 0.699 | locus YGR040W, strain KSS1, stronger effect = lower value 0.137 | locus YGR052W, strain FMP48, stronger effect = lower value 0.185 | locus YGR092W, strain DBF2, stronger effect = lower value 0.102 | [1] 0.108 | [2] 0.138 | locus YHR082C, strain KSP1, stronger effect = lower value 0.171 | locus YHR205W, strain SCH9, stronger effect = lower value 0.102 | locus YIL147C, strain SLN1, stronger effect = lower value 0.585 | [3] 0.12 | locus YJL128C, strain PBS2, stronger effect = lower value 0.316 | locus YJL157C, strain FAR1, stronger effect = lower value 0.102 | locus YJR066W, strain TOR1 (second series), stronger effect = lower value 0.107 | [5] 0.137 | locus YKL048C, strain ELM1, stronger effect = lower value 0.14 | locus YKL067W, strain YNK1, stronger effect = lower value 0.117 | locus YKL101W, strain HSL1, stronger effect = lower value 0.118 | locus YKL193C, strain SDS22, stronger effect = lower value 0.455 | locus YKL203C, strain TOR2, stronger effect = lower value 0.126 | [6] 0.178 | locus YLR133W, strain CKI1, stronger effect = lower value 0.118 | locus YLR403W, strain SFP1, stronger effect = lower value 0.0142 | locus YML070W, strain DAK1, stronger effect = lower value 0.123 | locus YMR001C, strain CDC5, stronger effect = lower value 0.458 | locus YMR205C, strain PFK2 (second series), stronger effect = lower value 0.132 | locus YMR277W, strain FCP1, stronger effect = lower value 0.349 | locus YNL006W, strain LST8, stronger effect = lower value 0.57 | locus YNL020C, strain ARK1, stronger effect = lower value 0.123 | locus YNL161W, strain CBK1, stronger effect = lower value 0.409 | [7] 0.147 | locus YNL207W, strain RIO2, stronger effect = lower value 0.632 | locus YNL222W, strain SSU72, stronger effect = lower value 0.487 | locus YNL307C, strain MCK1 (second series), stronger effect = lower value 0.126 | locus YOL078W, strain AVO1, stronger effect = lower value 0.568 | locus YOL136C, strain PFK27, stronger effect = lower value 0.114 | locus YOR061W, strain CKA2, stronger effect = lower value 0.127 | locus YOR119C, strain RIO1, stronger effect = lower value 0.131 | [8] 0.136 | locus YOR329C, strain SCD5, stronger effect = lower value 0.488 | locus YPL031C, strain PHO85, stronger effect = lower value 0.124 | locus YPL153C, strain RAD53, stronger effect = lower value 0.132 | locus YPL204W, strain HRR25, stronger effect = lower value 0.124 | locus YPL209C, strain IPL1, stronger effect = lower value 0.587 | [9] 0.181 | locus YPR025C, strain CCL1, stronger effect = lower value 0.631 | strain NNK1, stronger effect = lower value 0.344 | strain TSCII, stronger effect = lower value 0.512
